Reference: PubChem BioAssay (NCATS)
Where “and” joins values, the source holds several entries; their conditions need not be identical. Equal entries are not always repeated. Results filed as inconclusive are left out. A number with no mark means an inactive call. Calls of active or inactive are those of the source. The call rests on the fitted dose curve; in most records, active means well fitted activation curve with a large enough effect; inconclusive means small, poorly fitted or top-dose-only effect; inactive means no such curve, though single readings can be large or run the other way.

The compounds below were run against Cellular tumor antigen p53 (Homo sapiens) (UniProt P04637) (assay: Primary qHTS for small molecule compounds that upregulate eGFP-tagged delta133p53alpha (in N-terminal) cells. (AID 2060322; further: nearly all actives have a fitted effect of over 75% in size;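 on activation: cells pre-induced with doxycycline then dosed without doxycycline; series mostly up to about 56 µM; 0% = DMSO vehicle and 100% = reference activator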)). Conditions: NCI-H358 eGFP-delta133p53alpha fluorescence, 24 h; activation: active compounds read high.
Cellular tumor antigen p53 (Homo sapiens), sequence (P04637 whole entry, looked up): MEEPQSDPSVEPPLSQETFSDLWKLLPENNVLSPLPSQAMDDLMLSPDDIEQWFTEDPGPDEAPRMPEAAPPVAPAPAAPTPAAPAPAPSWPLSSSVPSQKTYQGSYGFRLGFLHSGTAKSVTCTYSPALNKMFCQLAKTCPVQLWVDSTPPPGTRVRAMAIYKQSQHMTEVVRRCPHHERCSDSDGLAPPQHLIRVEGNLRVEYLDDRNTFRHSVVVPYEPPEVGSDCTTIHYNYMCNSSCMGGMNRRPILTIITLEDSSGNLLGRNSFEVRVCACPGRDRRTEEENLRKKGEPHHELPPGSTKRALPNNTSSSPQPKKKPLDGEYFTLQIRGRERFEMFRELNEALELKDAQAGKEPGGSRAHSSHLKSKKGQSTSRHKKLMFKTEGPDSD
Text: Assay Development and Screening Technology
National Center for Advancing Translational Sciences (NCATS),
National Institute of Health (NIH), Rockville, Maryland
Cellular senescence (CS) is one of the hallmarks of aging and age-related diseases. Senescent cells are characterized by an irreversible growth arrest, an increase in senescence-associated beta-galactosidase (SA-beta-gal) activity and p16INK4a expression, an activation of the DNA damage response pathways, and the emergence of a senescence-associated secretory phenotype (SASP).
Delta133p53alpha, a human/primate-specific p53 protein isoform, delays or inhibits the induction of CS and SASP in various types of human cells, including progeria-derived fibroblasts, primary normal astrocytes, and CD8+ T lymphocytes. Induction of delta133p53alpha with small molecule compounds may provide therapeutic opportunities for inhibition of senescence/SASP-associated pathologies in progeria syndromes, astrocyte-mediated neuroprotection in neurodegenerative diseases, and possibly prevention and treatment of a wider range of senescence- and aging-associated diseases.
Here we report the development and validation of a cell-based quantitative high throughput screening (qHTS) assay in 1,536-well format. This qHTS assay uses the NCI-H358 cell line with doxycycline-inducible expression of enhanced green fluorescent protein (eGFP)-tagged delta133p53alpha, which allows efficient and highly quantitative measurement of the protein levels.
PROTOCOL TABLE (as described by Inglese J, Shamu CE and Guy RK. 2007)
SEQUENCE No. (e.g., 1, 2, 3, etc.); […] (e.g., Cells, Incubation, Reagent, etc.); VALUE; DESCRIPTION.
1; Cells; 4uL; 800 doxycycline treated cells / well in doxycycline-free media, 1536-well black, clear-bottom low base Aurora microplates.
2; Compounds; 23 nL; Kalypsis pin tool (Wako) equipped with 1536-well pin heads, 5-azacytidine positive control.
3; Incubation; 24 hr; 37C, 5% CO2; 95% relative humidity.
4; Aspiration; 1x; BioTek EL406 washer dispenser (Agilent).
5; Fixing; 3.5% paraformaldehyde, BioTek EL406 washer dispenser (Agilent).
6; Washing; 1x PBS; BioTek EL406 washer dispenser (Agilent).
7; Nuclei staining; 1:1000 dilution of Hoechst 33342 (Thermofisher), BioTek EL406 washer dispenser (Agilent).
8; Incubation; 20 min; in the dark at room temperature.
9; Washing; 2x, 1x PBS (ThermoFisher), BioTek EL406 washer dispenser (Agilent).
10; Reagent; 10 uL; 1x PBS per well, sealed with clear adhesive tape.
NOTES (numbers refer to sequence numbers above).
1. NCI-H358 cells expressing eGFP-tagged delta133p53alpha were grown in T75 culture flasks and treated with doxycycline for 24h, at 10 ng/ml for eGFP-D133p53a cells (N-terminal cell) and 100 ng/ml for D133p53a-eGFP cells (C-terminal cells). Cells were trypsinized, counted using a Counted 3 Automated Cell Counter (Thermo Fisher), and diluted to a concentration of 200,000 cells/ml. A Multidrop Combi Reagent Dispenser (ThermoFisher) was used to dispense 800 cells/well in […] of doxycycline-free media, into 1536-well black/clear bottom low base plates (AuroraMicroplates).
2. After plating cells, 23 nl of compound library, DMSO vehicle control or positive control (5-azacytidine) were transferred by Pin Tool (Wako). The plate map layout was the same for each plate: (column 1) non-doxycycline treated cells + DMSO vehicle control; (column 2) doxycycline treated cells + DMSO vehicle control baseline; (column 3) doxycycline treated cells + positive control 57.5 uM final concentration 5-azacytidine; (column 4) doxycycline treated cells + serial dilution of 5-azacytidine, 16-point 1:2 titration spanning 1.8 nM to […] final concentration; (columns 5-48) doxycycline treated cells + titration of library compounds.
3. Cells were incubated at 37 °C, 5 % CO2, 95% RH with breathable metal lid for 24h.
4-10. […] After two washes, 10 ul of 1X PBS (Thermo Fisher) was dispensed to each well. Clear adhesive plate seals (VWR) were applied and plates stored at 4 °C.
11. […]
Potency means the concentration at half of the fitted maximal effect.

Row | SMILES | activation | Potency
1 | C[C@H]1CC2C3CCC4=CC(=O)C=C[C@]4(C)[C@@]3(Cl)[C@@H](O)C[C@]2(C)[C@@]1(O)C(=O)CO (stereo not given in full) | -21.3% | –
2 | O=C(Nc1ccc(N(Cc2ccsc2)C(=O)Cn2nnc3ccccc32)cc1)C1CC1 | 11.6% | –
3 | C#Cc1cccc(Nc2ncnc3cc(OCCOC)c(OCCO)cc23)c1 | 34% | –
4 | C=C(C)C1CC2(CO)C(=CC1=O)CCC(O)C2C (stereo not given) | -4.58% | –
5 | COc1ccc(Cl)cc1C(=O)NCCc1ccc(S(=O)(=O)NC(=O)NC2CCCCC2)cc1 | 3.95% and -3.34% and -19.4% | –
6 | COc1cc(C(C)C)c(Oc2cnc(NC(CO)CO)nc2N)cc1I | -13.5% | –
7 | OCCCc1ccccc1 | -6.21% | –
8 | Cc1ccc(Cc2c(C)nc3nc(SCC(=O)NCCN4CCNCC4)nn3c2C)cc1 | -9.67% | –
9 | CC(C)C1NC(=O)C2CCCN2C1=O (stereo not given) | 8.93% | –
10 | COc1cc(CNC(=O)CCCC/C=C/C(C)C)ccc1O | -7.14% | –
11 | O=C(O)Cc1cn([C@@H]2O[C@H](CO)[C@@H](O)[C@H](O)[C@H]2O[C@@H]2O[C@H](CO)[C@@H](O)[C@H](O)[C@H]2O)c2ccccc12 | 3.82% | –
12 | Cc1c(Cl)cccc1Nc1ccccc1C(=O)O | 8.47% | –
13 | COC(=O)C1=C[C@@H](O)[C@@H](O)[C@H](O[C@@H]2O[C@H](COC(=O)/C=C/c3ccccc3)[C@@H](O)[C@H](O)[C@H]2O)C1 | -3.05% | –
14 | NS(=O)(=O)c1ccc(C(=O)O)cc1 | -37.9% | –
15 | C=C(C(=O)OC)[C@]12O[C@@](C)(CC[C@@]3(O)/C(=C\C)C(=O)O[C@]3(C)C[C@@H]1OC(=O)C(CO)CN1CCCC1C(=O)O)CC2=O (stereo not given in full) | -18.8% | –
16 | O=C(O)CCC/C=C\C[C@@H]1[C@@H](/C=C/[C@H](O)C2Cc3ccccc3C2)[C@@H](F)C[C@@H]1O | -5.22% | –
17 | OC[C@H]1O[C@@H](OCCc2ccccc2)[C@H](O[C@@H]2OC[C@](O)(CO)[C@H]2O)[C@@H](O)[C@@H]1O | -4.58% | –
18 | CN(C)CCOc1cc(NS(=O)(=O)c2c(Cl)cc(C(F)(F)F)cc2Cl)ccc1Cl | 0.477% | –
19 | S=C(S)OC1CC2CC1C1CCCC21 (stereo not given) | -23.4% | –
20 | CC1C2=CC(=O)OC2(O)CC2C1C(O)CC1C(C)(CO)CCCC21C (stereo not given) | -9.16% | –

Row | SMILES | activation | Potency
21 | C=CC(C)(C)C12CC3C(=O)NC(Cc4cnc[nH]4)C(=O)N3C1Nc1ccccc12 (stereo not given) | 13.4% | –
22 | COc1ccc(C2(C#N)CCC(C(=O)O)CC2)cc1OC1CCCC1 (stereo not given) | -6.96% and -15.7% | –
23 | Cn1cncc1[C@@](N)(c1ccc(Cl)cc1)c1ccc2c(c1)c(-c1cccc(Cl)c1)cc(=O)n2C | 15.2% | –
24 | CCCCC(=O)O[C@]1(C(=O)CO)[C@@H](C)C[C@H]2[C@@H]3CCC4=CC(=O)C=C[C@]4(C)[C@@]3(F)[C@@H](O)C[C@@]21C | 8.12% | –
25 | COc1c2cc(c(O)c1OC)-c1cc(ccc1O)CCC(O)CCCC2 (stereo not given) | 11.5% | –
26 | O=C(O)c1ccc(NC(=O)[C@H](CC2CCCC2)n2cnc(C(F)(F)F)c2)nc1 | -23.2% | –
27 | C=C1C(=O)O[C@@H]2C/C(C)=C\C(=O)/C=C(\C)[C@@H](OC(=O)/C(C)=C\C)[C@H](O)[C@@H]12 | – | 5.88 µM (active)
28 | CC(C)=C/C=C\[C@H](C)[C@H]1CC[C@]2(C)C[C@@H]3C(C)=CC(=O)C3/C(CO)=C\C[C@@H]12 (stereo not given in full) | -9.92% | –
29 | CCC(C)C(=O)OC12C(OC(C)=O)C(C)C3(O)C(C=C(CO)CC4(O)C(=O)C(C)=CC43)C1C2(C)C (stereo not given) | -19.1% | –
30 | O=C(OC[C@H]1O[C@H](O[C@]2(CO)O[C@H](CO)[C@@H](O)[C@@H]2O)[C@H](O)[C@@H](O)[C@@H]1O)c1ccccc1 | 0.763% | –
31 | COC(=O)CC(O)C1OC(c2ccccc2)C(O)C1O (stereo not given) | -2.29% | –
32 | CN(C)CCCN1c2ccccc2Sc2ccc(Cl)cc21 | -15.3% | –
33 | N#CC1(c2ccc(F)cc2)CCC(=O)CC1 | -18.6% | –
34 | Cc1ccc(Nc2nnc(-c3ccc([N+](=O)[O-])cc3)o2)cc1Cl | 9.82% | –
35 | C[C@@H]1O[C@@H](O[C@H]2[C@H](OC(=O)[C@]34CCC(C)(C)C[C@H]3C3=CCC5[C@@]6(C)C[C@H](O)[C@H](O[C@@H]7O[C@H](CO)[C@@H](O)[C@H](O)[C@H]7O)[C@@](C)(CO)C6[C@H](O)C[C@@]5(C)[C@]3(C)C[C@H]4O)OC[C@H](O)[C@@H]2O)[C@H](O)[C@H](O)[C@H]1O[C@@H]1OC[C@@H](O)[C@H](O[C@H]2OC[C@](O)(CO)[C@H]2O)[C@H]1O (stereo not given in full) | 27.7% | –
36 | O=C1O[C@H](CO)[C@@H](O)[C@H](O)[C@H]1O | 6.69% | –
37 | COc1cc(C(C)=O)c(OC)c2c1OC(C)(C)C=C2 | 6.25% | –
38 | CC1CCC23COC(=O)C2=CC(O)CC3C1(C)CCc1ccoc1 (stereo not given) | -14.3% | –
39 | Cc1cc2c(cc1C1(c3ccc(C(=O)O)cn3)CC1)C(C)(C)CCC2(C)C | -11.7% and 0.333% | –
40 | O=c1[nH]c2ccccc2c2ccccc12 | 11.2% | –
